# Rows were chosen to be rich in hits. Some 11% of all compounds tested hit in one or more screens of this group.
# USP30 block: inhibitors of human USP30 deubiquitinase | inhibition, % at 25 µM | Ubiquitin carboxyl-terminal hydrolase 30 (Homo sapiens), Q70CQ3 | 47,000 tested, 5.3% active | purified USP30, Ub-rhodamine cleavage fluorescence
# Target sequence (Q70CQ3 whole entry, looked up): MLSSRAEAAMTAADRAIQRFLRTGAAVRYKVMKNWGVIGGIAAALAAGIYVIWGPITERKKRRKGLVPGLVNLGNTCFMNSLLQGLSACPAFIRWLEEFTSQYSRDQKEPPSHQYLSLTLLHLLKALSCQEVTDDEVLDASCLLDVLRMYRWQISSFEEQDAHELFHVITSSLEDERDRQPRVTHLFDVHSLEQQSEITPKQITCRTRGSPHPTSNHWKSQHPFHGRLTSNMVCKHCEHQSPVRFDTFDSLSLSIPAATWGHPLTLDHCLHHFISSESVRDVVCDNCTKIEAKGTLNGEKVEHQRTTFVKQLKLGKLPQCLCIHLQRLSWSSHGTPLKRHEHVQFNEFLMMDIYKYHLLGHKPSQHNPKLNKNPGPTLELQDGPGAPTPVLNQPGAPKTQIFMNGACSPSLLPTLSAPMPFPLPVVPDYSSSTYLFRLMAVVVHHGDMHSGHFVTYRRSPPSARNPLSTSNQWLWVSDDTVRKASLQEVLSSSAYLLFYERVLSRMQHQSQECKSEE
# USP17 inh: inhibitors of human USP17 deubiquitinase; inhibition, % at 50 µM; 47,000 tested, 6.5% active; AID 1645855, 2021; purified USP17, Ub-rhodamine cleavage fluorescence, 3 h; Ubiquitin carboxyl-terminal hydrolase 17-like protein 5 (Homo sapiens), A8MUK1
# USP28 inh: inhibitors of human USP28 deubiquitinase; Ubiquitin carboxyl-terminal hydrolase 28 (Homo sapiens), Q96RU2; purified USP28, Ub-rhodamine cleavage fluorescence, 30 min; inhibition, % at 25 µM; 47,000 tested, 3% active; AID 1645857, 2021
# Numbers stand for hits; – = inactive; · = no result shown. Cut-off read from the data, not from the text of the source: active = inhibition above about 30%; inactive = the rest.
SMILES,USP30 block,USP17 inh,USP28 inh
O=C(Cn1cccc1-c1nnc(C2CC2)o1)Nc1cccc(F)c1,–,32.3,–
O=C(Nc1ccc2c(c1)OCCO2)C1CCC(Cn2cnc3ccccc3c2=O)CC1 (centres undefined),–,–,92
CC(C)c1ccc(NC(=O)Cn2c(=O)n(Cc3ccncc3)c(=O)c3ncccc32)cc1,–,–,–
CCN1CCN(C(=O)c2ccc3nc(-n4cccc4)sc3c2)CC1,–,–,–
CSCC[C@@H](NC(=O)[C@@H]1CCCN1C(=O)[C@H](Cc1ccccc1)n1c(=O)[nH]c2ccccc2c1=O)C(=O)O,–,–,–
O=C1CC2(CCC(=O)N(CC(=O)N3CCOCC3)CC2)Oc2ccccc21 (centres undefined),–,–,–
Cc1cc(C)n(CC(=O)Nc2ccc(F)cc2)c1-c1nc(C(C)C)no1,–,·,–
CCCn1c(CCC(=O)Nc2ccccc2C)nc2cc(S(=O)(=O)N3CCOCC3)ccc21,–,–,–
Cc1c(Cl)cccc1NS(=O)(=O)c1ccc(NC(=O)Nc2ccccc2)cc1,34,39,–
CC1CC(C)CN(C(=O)CCc2nnc3ccc(N4CCCC4)nn23)C1 (centres undefined),31,–,–
O=C(Cn1cc(C(=O)c2ccccc2)c(=O)c2cc(F)ccc21)Nc1ccc2c(c1)OCO2,–,–,–
COc1ccccc1CN1C(=O)Cc2c(C)nc(C3CCCN(S(C)(=O)=O)C3)nc21 (centres undefined),–,–,–
CC(=O)Nc1ccc(C(=O)Nc2cc(-c3ccccn3)no2)cc1,–,–,–
COc1ccc(-n2ccc(=O)c(-c3nc(-c4ccc(F)cc4)no3)n2)cc1,35,31,–
Cc1ccc2c(c1)-c1c(c(C(=O)N3CCN(c4ccccn4)CC3)nn1C)CS2,–,–,–
Cc1oc(C2CCC2)nc1C(=O)NCCCn1cccn1,–,–,–
CC(C)CCNC(=O)CSc1nc(-c2cccc(Cl)c2)nc2cc(=O)[nH]n12,–,42,–
COc1ccc(CC(=O)N2CCC(c3nc(C)ncc3-c3ccncc3)CC2)cc1,–,–,–
Cc1ccccc1C(=O)N1CCN(S(=O)(=O)c2ccc3c(c2)NC(=O)CO3)CC1,–,–,–
Cc1ccc(C)c(NC(=O)CC23CC4CC(C2)CC(n2nnc(C)n2)(C4)C3)c1,–,–,–
CC(C)CCNC(=O)c1ccc2ccnc(N3CCN(c4ccccc4F)CC3)c2c1,–,–,–
Cc1cccc(C(=O)OCC(=O)Nc2ccc3[nH]c(=O)[nH]c3c2)c1C,52,40,40
Cn1nc(C(=O)N2CCN(c3ccccn3)CC2)c2c1-c1ccsc1CC2,–,–,–
Brc1ccc(Sc2cnns2)cc1,–,–,38
O=C(c1cc2ccccc2[nH]1)N1CCC(O)(CN2CCCC2)C1 (centres undefined),–,–,–
SMILES,USP30 block,USP17 inh,USP28 inh
CC(=O)N1[C@@H](c2ccccc2)C[C@@]2(C)[C@@H](O)[C@@H](O)CCC[C@@H]12,·,–,·
COCCN1C(=O)c2ccccc2C(C(=O)Nc2ccc(Cl)cc2)C12CCCC2 (centres undefined),–,–,–
Cn1c(=O)c2c(-c3ccc(F)cc3)c(Nc3ccccc3)oc2n(C)c1=O,–,–,–
CCc1c(C2CCN(C(=O)NCc3ccco3)CC2)noc1N,–,–,–
COc1ccc(Cn2cccc2-c2nc(-c3ccncc3)no2)cc1,–,–,–
O=C1CCN(c2ncnc3cc(-c4ccc(F)cc4)sc23)CC1,–,31,–
Cc1nc2n(n1)C(CC(=O)Nc1cccc3ccccc13)C(=O)N2 (centres undefined),–,–,–
COc1ccc(CCNC(=O)CSc2cn(CCNC(=O)c3ccc(F)cc3)c3ccccc23)cc1OC,68,50,–
COc1ccc(NC(=O)CSc2ncnc3c2cnn3-c2cccc(Cl)c2)c(OC)c1,–,–,–
COc1ccccc1NS(=O)(=O)c1cccc(C(=O)N2CCCCCC2)c1,36,–,–
O=C(c1ccccc1)N1CCC(c2cccc(Cc3cccc(F)c3)n2)CC1,–,–,43
COc1cccc(N(C(=O)COc2cccc(F)c2)c2nc3ccccc3s2)c1,–,–,–
O=C(c1ccco1)N1CCC(Nc2ncnc3c2CCC3)C1 (centres undefined),–,–,–
Cc1ccc(NC(=O)c2cc(-c3ccncc3)n(-c3ccccc3)n2)nc1,–,–,–
CCn1cc2c(n1)c(=O)n(Cc1ccccc1)c(=O)n2CC(=O)Nc1ccc(C(C)C)cc1,–,40,–
CC(C)(C)C(=O)Cn1c(=O)n(C2CCCCC2)c(=O)c2ccccc21,–,–,–
COc1ccccc1OCC(=O)Nc1ccc(S(=O)(=O)Nc2cc(C)cc(C)c2)cc1,–,–,–

# Screening results: PubChem BioAssay, Buhrlage Lab, Dana-Farber Cancer Institute and Novartis Institutes for BioMedical Research (Cambridge, Mass)
